Measured values as given in ChEMBL document CHEMBL3988442, “University of Dundee, Small-Polar-MMV Screening Library” (2021).
The campaign covered roughly 48,000 compounds. About 13,000 (27%) showed an effect of 50% or more. The list shows a part of the results.

test system: Wolbachia pipientis; experiment: Anti-Wolbachia Cell-Based Screen; type: functional; parameters: scale not given: in the data most compounds retested in dose-response had high values; details: 5 µM

In order of falling “Percent Effect” value:
1. COc1ccc(CN(C)CC2(O)CCNC2)cc1 (stereo not drawn)  119.3%
2. CC(C)(C)OCC1CN(Cc2cccs2)S(=O)(=O)c2cnccc2O1 (stereo not drawn)  118.6%
3. Cl.Cl.O=C(NCc1cncc2c1CCN(C1CCOCC1)C2)c1ccco1  116%
4. Cl.Cl.O=C(NCc1cncc2c1CCN(C1CCOCC1)C2)c1ccno1  114.6%
5. Cl.Cl.O=C(NCc1cncc2c1CCN(C1CCOC1)C2)c1ccco1 (stereo not drawn)  112.9%
6. O=C(O)C(F)(F)F.O=C(O)C(F)(F)F.c1cncc(N2CCCC3(CCN(CCN4CCCC4)CC3)C2)c1  112%
7. O=C(CSc1nccc(-c2ccc3c(c2)OCO3)n1)N1CCOCC1  110.7%
8. CCN1CC(COc2ccc(OC)cc2)Oc2ccncc2S1(=O)=O (stereo not drawn)  109.7%
9. COCCNC(=O)[C@H]1C[C@@H]2CCN(c3ncccn3)C[C@H]2O1.O=C(O)C(F)(F)F  108.2%
10. COCCNC(=O)[C@H]1C[C@@H]2CCN(c3ncccn3)C[C@@H]2O1  107.5%
11. CCSc1nsc(NC(=O)COc2ccc3c(c2)OCO3)n1  106.2%
12. Cl.Cl.O=C(NCc1cncc2c1CCN(CC1CCOC1)C2)c1ccco1 (stereo not drawn)  105%
13. CCN1CC(COC(C)(C)C)Oc2ccncc2S1(=O)=O (stereo not drawn)  103.5%
14. COCC1CN(Cc2ccc(OC)cc2)S(=O)(=O)c2cnccc2O1 (stereo not drawn)  99.8%
15. O=C(NCc1cccnc1)[C@H]1C[C@@H]2CCN(c3ccncn3)C[C@H]2O1.O=C(O)C(F)(F)F.O=C(O)C(F)(F)F  98.22%
16. CC(C)(C)OCC1CN(CC2CC2)S(=O)(=O)c2cnccc2O1 (stereo not drawn)  96.42%
17. CNc1cc(C2CCN2c2ncccn2)nc(C)n1 (stereo not drawn)  95.15%
18. NC(=O)CSc1nccc(-c2ccc3c(c2)OCO3)n1  94.21%
19. Nc1nc(SCc2ccc3c(c2)OCO3)ns1  92.69%
20. O=C(O)C(F)(F)F.c1cncc(N2CCC3(CCCN(c4ccncc4)C3)CC2)c1  92.43%
21. COCCNC(=O)[C@H]1C[C@@H]2CCN(c3ccncn3)C[C@H]2O1.O=C(O)C(F)(F)F  90.71%
22. COCCNC(=O)[C@@H]1C[C@@H]2CCN(c3ncccn3)C[C@H]2O1.O=C(O)C(F)(F)F  90.69%
23. COCCNC(=O)[C@H]1C[C@@H]2CCN(c3ccccc3)C[C@H]2O1.O=C(O)C(F)(F)F  88.58%
24. Cc1nc(C2CCN2c2ncccn2)cc(N(C)C)n1 (stereo not drawn)  87.93%
25. Cc1nc(NC2CCCC2)cc(C2CCN2c2ncccn2)n1 (stereo not drawn)  84.97%
26. O=C(O)C(F)(F)F.c1cncc(N2CCCC3(CCN(CC4CCCO4)CC3)C2)c1 (stereo not drawn)  83.5%
27. O=C(O)CSc1nccc(-c2ccc3c(c2)OCO3)n1  78.66%
28. CC(=O)Nc1nc(SCc2ccc3c(c2)OCO3)ns1  70.31%
29. CCNc1nc(-c2cccnc2)c(-c2ccnc(N3CCCC3)n2)s1  59.83%
30. CCNc1nc(-c2cccnc2)c(-c2ccnc(N3CCOCC3)n2)s1  59.36%
31. N#Cc1ccc(N2CCCC3(CCN(c4cccnc4)CC3)C2)cc1.O=C(O)C(F)(F)F  32.72%
32. COCCNC(=O)[C@H]1C[C@@H]2CCN(CCc3ccccc3)C[C@H]2O1.O=C(O)C(F)(F)F  28.03%
33. C=C(C)CN(CC)S(=O)(=O)c1c(F)cc(NC(C)=O)cc1F  26.08%
34. CCCS(=O)(=O)c1ccc(N2CCC(Cc3ccccc3)CC2)nn1  21.52%
35. O=C(CNc1cc2c(cc1Cl)OCCO2)NCC(F)(F)F  19.2%
36. N#Cc1cn(C2CC2)c(=O)n(Cc2ncc(-c3cccs3)o2)c1=O  18.42%
37. COc1cc2c(nn1)CCN(Cc1nnc(Cc3ccccc3)o1)C2  16.22%
38. COc1ccc(C[C@@H]2CC[C@H](CN(C)C3CCN(C)CC3)O2)cc1  15.35%
39. O=C(O)C(=O)O.c1csc(CN2CC(c3nc(-c4cnccn4)no3)C2)c1  14.88%
40. Cl.Cl.O=C(NCc1cncc2c1CCN(Cc1ccccc1)C2)C1CC1  12.37%
41. O=C(NCc1cccnc1)[C@@H]1C[C@@H]2CCN(c3ncc(F)cn3)C[C@@H]2O1.O=C(O)C(F)(F)F.O=C(O)C(F)(F)F  11.34%
42. CN(Cc1ccc2c(c1)OCO2)Cc1cscn1  9.115%
43. CC(NCC1=Cc2cc(Cl)ccc2OC1)c1nnc2n1CCCC2 (stereo not drawn)  8.386%
44. Cn1cccc(NC(=O)N2CCC(COCc3ccccc3)C2)c1=O (stereo not drawn)  7.256%
45. CN(Cc1nnc2n1CCC2)S(=O)(=O)c1cc(Br)ccc1Br  5.695%
46. CN(Cc1ccc2nsnc2c1)CC1(O)CCNC1 (stereo not drawn)  4.818%
47. CO[C@@H]1CCN(Cc2cccs2)[C@H]1Cc1ccncc1  4.278%
48. O=S(=O)(NC1=NCN(CCc2cccs2)CN1)c1ccc(F)cc1  4.244%
49. O=C(c1cc(COc2ccc3c(c2)OCO3)[nH]n1)N1CCSCC1  4.191%
50. COc1ccc(CCC(=O)Nc2ccncc2C)cc1  3.309%
51. O=C(Cc1cccc(F)c1F)NS(=O)(=O)c1ccc(Cl)cn1  3.295%
52. CCCS(=O)(=O)N1CCN(c2ccnc(N3CCCC3)n2)CC1  2.468%
53. Cc1cc(N[C@H](CO)COCc2ccccc2)n2nc(C)cc2n1  2.305%
54. CS(=O)(=O)N1CCCN(C(=O)c2ccc(Cn3ccccc3=O)o2)CC1  2.265%
55. Cl.Cl.O=C(NCc1cncc2c1CCN(CC1CCOC1)C2)c1ccno1 (stereo not drawn)  2.196%
56. CCc1cnc(NCC(c2cccnc2)N2CCOCC2)nc1 (stereo not drawn)  1.67%
57. Cl.Cl.O=C(NCc1cncc2c1CCN(Cc1cccc(F)c1)C2)C1CC1  1.539%
58. CC(=O)N1CCCN(C(=O)Cc2ccc3c(c2)OCO3)CC1  1.177%
59. COc1ccc(N2CCCC3(C2)CN(c2cccnc2)CCO3)cc1.O=C(O)C(F)(F)F (stereo not drawn)  0.9473%
60. CCc1ncc2c(n1)CN(CC(=O)N1CCc3sccc3C1)CC2  0.7848%
61. CCNc1ccnc(N2CCN(Cc3ncccc3C)CC2)n1  0.1311%
62. c1ccc(NCc2cn3c(n2)CN(Cc2nccs2)CC3)nc1  0.03801%
63. CN(C)C(=O)c1cccnc1-c1ccc2c(c1)OCO2  -0.5608%
64. CNCc1nc(-c2ccc3c(c2)OCO3)c[nH]1.Cl.Cl  -0.9226%
65. O=C(NCc1cccnc1)[C@@H]1C[C@H]2[C@H](CCN2c2ncc(F)cn2)O1.O=C(O)C(F)(F)F.O=C(O)C(F)(F)F  -1.497%
66. NC(=O)CCC(=O)N1CCc2[nH]nc(-c3ccc4c(c3)OCO4)c2C1  -2.811%
67. Cn1nc2c(cc1=O)CN(Cc1nnc(-c3ccco3)o1)CC2  -2.817%
68. Fc1cnccc1CN1CCCC2(CCN(c3ncccn3)CC2)C1.O=C(O)C(F)(F)F  -3.022%
69. CN1CCOC[C@H]1c1nc(-c2cccnc2)c[nH]1  -3.029%
70. COc1ccc(OCCN2CCOCS2(=O)=O)cc1  -3.078%
71. Cl.Cl.O=C(NCc1cncc2c1CCN(Cc1ccc(F)cc1)C2)C1CC1  -3.295%
72. Cc1nnc(SCCCNC(=O)Cc2ccc3c(c2)OCO3)s1  -3.831%
73. CN(C)CCn1ccc2cc(NC(=O)NCc3ccon3)ccc21  -4.037%
74. CC(C)c1nc(CC(=O)N(C)Cc2ccc3c(c2)OCO3)cs1  -4.138%
75. O=C(O)C(F)(F)F.c1cncc(N2CCOCC3(CCCN(c4nncs4)C3)C2)c1 (stereo not drawn)  -4.249%
76. CC(C)CN1CCC(C(=O)NCCNC(=O)c2ccco2)CC1  -4.338%
77. O=C(NS(=O)(=O)c1ccccc1Cl)c1cccc2c1OCCO2  -4.478%
78. COCCCN1CC2(CCCN(c3ncc4nc[nH]c4n3)C2)CCC1=O (stereo not drawn)  -4.995%
79. Cc1ccc(C)c(OCC(O)Cn2ncc3cnn(C)c(=O)c32)c1 (stereo not drawn)  -5.252%
80. CN(Cc1nccn1C)c1ccc(-c2nccn2C)nn1  -5.677%
81. Cc1nc(-c2noc3ccc(C(=O)NCCN(C)C)cc23)co1  -5.984%
82. CCOc1ccc(-c2ccc3c(c2)OCO3)cc1C(N)=O  -6.962%
83. Cc1cc(NC(=O)NC(C)CO)ccc1OCC(F)(F)F (stereo not drawn)  -7.879%
84. CC(C)COCCCNC(=O)NC(C)c1ccc(-n2cncn2)cc1 (stereo not drawn)  -8.242%
85. COc1ccc(C2(C(=O)N3CC[C@@]4(O)CCNC[C@H]4C3)CCCC2)cc1  -11.98%
86. COc1ccc(CN2CCOC[C@H](Oc3cccnc3)C2)cc1  -13%
87. CN(CCn1cccn1)S(=O)(=O)c1cccc(Cl)c1C#N  -13.18%
88. Cc1ccc(CN(C)C)cc1NC(=O)C1CC=CC1  -13.67%
89. OCCOc1ccc(NCc2cccc3cccnc23)cn1  -13.71%
90. CSCC(=O)N1CCc2[nH]nc(-c3ccc4c(c3)OCO4)c2C1  -14.59%
91. COC(=O)c1ccc(N2CCN(C(=O)CCCc3cn[nH]c3)CC2)cc1  -14.7%
92. CCNc1ncc(C(=O)NCc2csc(C)n2)cn1  -20.21%
93. CC(=O)c1cc(CC(=O)N2CCN(S(=O)(=O)c3ccccc3)CC2)cs1  -20.85%
94. O=C(Cc1ccc2c(c1)OCO2)N1CCN(c2ccncc2)CC1  -22.19%
95. O=C(c1cncc(N2CCC3(CC2)NCCNC3=O)n1)N1CCCCC1  -23.93%
96. COCCNC(=O)[C@H]1CN(c2ncccn2)C[C@H]2OCC[C@@H]12  -34.97%
97. COCCNC(=O)[C@@H]1CN(c2ncccn2)C[C@H]2OCC[C@H]21  -43.81%
98. COCCNC(=O)[C@H]1C[C@@H]2CCN(CCc3ccccc3)C[C@@H]2O1.O=C(O)C(F)(F)F  -51.54%
